According to PubChem BioAssay (NCATS):
Several values for one entry are separate records, joined by “and”; a condition that tells them apart may be missing. Equal values may be shown once. Records with an inconclusive call do not appear. Where a structure was tested more than once in an assay, its records may differ in their call. Activity calls are given as the source filed them. Calls follow the shape of the dose curve; as a rule, active = well fitted cell-killing curve with a large enough effect; inconclusive = small, poorly fitted or top-dose-only effect, or effect the other way; inactive = no such curve, though single readings can be large or run the other way.
Potency is read from the fitted curve at half-maximal effect.

Assay: Viability qHTS for spleen associated tyrosine kinase inhibitor (SYKi) naive MV4-11 cells (AID 1963823); also: nearly all actives have a fitted effect of over 40% in size
Conditions: MV4-11 AML viability, CellTiter-Glo luminescence, 72 h; series mostly up to 45 µM; viability (% of control): at the top concentration
Summary of the method: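 Compounds were dispensed acoustically onto plates, MV4-11 cells (SYKi-naive) added at 500 per well, and plates incubated 72 hr at 37 C. CellTiter-Glo was added and luminescence measured after 10 min.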
With COc1ccc(S(=O)(=O)Nc2nnc(CC(C)C)s2)cc1 the “viability (% of control)” value was 64.3% (inactive). For CCc1cc(C(N)=O)ccc1-n1nc(C(C)C)c2c(-n3cnc(-c4cnn(C)c4)c3)ccnc21, the Potency was 372 nM (active). In the case of CCCCCCCCCCCCCCCC[n+]1ccccc1, the Potency is reported as 668 nM (active). In the case of CCS(=O)(=O)N1CCC([C@@H](C)n2c(C)c(C(=O)NCc3c(OC)cc(C)[nH]c3=O)c3ccccc32)CC1, the “viability (% of control)” value is reported as 83.3% (inactive). In the case of COc1cc(C(=S)N2CCOCC2)ccc1O, the “viability (% of control)” value is reported as 64.3% (inactive). For COc1cc(OC)c(/C=C/S(=O)(=O)Cc2ccc(OC)c(NCC(=O)O)c2)c(OC)c1, the Potency was 92 nM (active) and 105 nM (active). With C#C[C@]1(O)CC[C@H]2[C@@H]3CCc4cc(O)ccc4[C@H]3CC[C@@]21C the Potency was “inactive and 14.8 µM (active)”. With C[C@H]1C[C@H]2[C@@H]3CCC4=CC(=O)C=C[C@]4(C)[C@H]3C(=O)C[C@]2(C)[C@@]1(O)C(=O)CO the Potency was “inactive”. For COc1ccc([C@@H]2Sc3ccccc3N(CCN(C)C)C(=O)[C@@H]2OC(C)=O)cc1, the Potency was “inactive”. In the case of CN(C)Cc1ccc(S(=O)(=O)n2ccc(/C=C/C(=O)NO)c2)cc1, the Potency is reported as 3320 nM (active). For C[C@@H]1C(=O)OC2[C@H](O)[C@]34[C@H]5C[C@@H](C(C)(C)C)[C@]36[C@@H](OC(=O)[C@@H]6O)O[C@@]4(C(=O)O5)[C@]21O (stereo not given in full), the “viability (% of control)” value was 96.3% (inactive). With CCC(CC)CC1(C(=O)Nc2ccccc2SC(=O)C(C)C)CCCCC1 the Potency was “inactive”. For C#Cc1ccc(-c2ccccc2F)cc1, the “viability (% of control)” value was 71.4% (inactive). In the case of CC(=O)c1ccc2c(c1)c1cc(C(C)=O)ccc1n2CCNC(C)C, the Potency is reported as 372 nM (active). For CC(=O)Oc1cccc(O)c1, the “viability (% of control)” value was 90.2% (inactive). In the case of COc1ccc(S(=O)(=O)N2CCc3cccc(-c4ccncc4)c32)cc1, the Potency is reported as 833 nM (active). For C[C@@H](C(=O)Nc1ccc(Cl)cc1)C1CCC(c2ccnc3ccc(F)cc23)CC1 (stereo not given in full), the Potency was 18600 nM (active). In the case of Cc1cccc(C)c1NC(=O)CN(CC(=O)O)CC(=O)O, the “viability (% of control)” value is reported as 72.7% (inactive). For Cc1nc2cccc(N)c2c(=O)n1C1CCC(=O)NC1=O (stereo not given), the Potency was 209 nM (active). In the case of CCCN1CCCC[C@H]1C(=O)Nc1c(C)cccc1C, the “viability (% of control)” value is reported as 74.8% (inactive). For COc1cc2c(cc1OC(C)C)[C@H](c1ccc(Cl)cc1)N(c1ccc(N(C)CC3CCC(N4CCN(C)C(=O)C4)CC3)cc1)C(=O)C2 (stereo not given in full), the Potency was 11800 nM (active). With C[C@@H]1CC(=O)Nc2cccc(-c3cnn(C(C)(C)C)c3)c2N1 the Potency was 14800 nM (active). In the case of CC(=O)c1cc2c(o1)C(=O)c1ccccc1C2=O, the Potency is reported as 1180 nM (active). With O=S1(=O)OC(c2ccc(O)cc2)(c2ccc(O)cc2)c2ccccc21 the “viability (% of control)” value was 95.3% (inactive). For Cc1c(N(C)C)c(=O)n(-c2ccccc2)n1C, the “viability (% of control)” value was 66.4% (inactive). With CC(=NNC(=O)c1cccc(S(=O)(=O)N2CCOCC2)c1)c1cc(Cl)ccc1O the Potency was 742 nM (active). In the case of Cn1cc(/C=C/C(=O)c2cccc(F)c2)cc1/C=C/C(=O)NO, the Potency is reported as 3720 nM (active). For O=C(CCCl)NCCc1ccccc1, the “viability (% of control)” value was 90.8% (inactive). With CN1C(=O)[C@@H](NC(=O)c2n[nH]c(Cc3ccccc3)n2)COc2ccccc21 the “viability (% of control)” value was 76% (inactive). With Cc1c(C(=O)NCCO)[n+](=O)c2ccccc2n1[O-] the “viability (% of control)” value was 82.8% (inactive). In the case of CC1(C)S[C@H]2[C@H](NC(=O)[C@@H](N)c3ccc(O)cc3)C(=O)N2[C@H]1C(=O)O, the “viability (% of control)” value is reported as 68.6% (inactive). For CSc1ccc(C(=O)c2[nH]c(=O)[nH]c2C)cc1, the “viability (% of control)” value was 61.4% (inactive). With Cc1ccc(C(=O)Nc2ccc(CN3CCN(C)CC3)c(C(F)(F)F)c2)cc1C#Cc1cnc2[nH]ncc2c1 the “viability (% of control)” value was 1.85% (inactive). For Oc1cc(O)cc(/C=C/c2ccc(O)c(O)c2)c1, the Potency was 5.9 µM (active) and 5.17 µM (active). For N=C1CCCN1Cc1[nH]c(=O)[nH]c(=O)c1Cl, the “viability (% of control)” value was 82.2% (inactive). In the case of Nc1ccc(S(=O)(=O)c2ccc(N)cc2)cc1, the “viability (% of control)” value is reported as 91.9% (inactive). With CO[C@H]1/C=C/O[C@@]2(C)Oc3c(C)c(O)c4c(O)c(c5c(c4c3C2=O)=NC2(CCN(CC(C)C)CC2)N=5)NC(=O)/C(C)=C/C=C/[C@H](C)[C@H](O)[C@@H](C)[C@@H](O)[C@@H](C)[C@H](OC(C)=O)[C@@H]1C the Potency was 18600 nM (active). For C=CC(=O)N1CCC[C@@H](n2nc(-c3ccc(Oc4ccccc4)cc3)c3c(N)ncnc32)C1, the Potency was 1.64 µM (active) and 662 nM (active). For Nc1ccc([N+](=O)[O-])c(C(F)(F)F)c1, the “viability (% of control)” value was 77.8% (inactive). In the case of c1cc(-c2cnn3cc(-c4ccc(N5CCNCC5)cc4)cnc23)c2cccnc2c1, the Potency is reported as 662 nM (active).
